outcome, max response and Potency data for 19 compounds are collected here from PubChem BioAssay (NCATS).

Results filed as inconclusive are left out. A number with no mark means an inactive call. Calls of active or inactive are those of the source. The call rests on the fitted dose curve; in most records, active means well fitted inhibition curve with a large enough effect; inconclusive means small, poorly fitted or top-dose-only effect; inactive means flat fitted curve, though single readings scatter.

One test deals with CRL-7250. The experiment in a line: Cytotoxic Profiling of Annotated Libraries Using Quantitative High-Throughput Screening (AID 1296008). Further: potency means the concentration at half of the fitted maximal effect. On max response: on the % scale 0 is the no-effect control and ±100 the full control effect. The following applies: Five cell lines viability, CellTiter-Glo ATP luminescence, 48-72 h; max response: stronger effect = lower value. The essentials: (§1)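 Cells exposed to compounds for 48 or 72 hr at 37 degrees Celsius. Viability read as ATP-coupled luminescence with CellTiter-Glo after 10 min at room temperature.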

The subject of the next test is HEK293. The description is as above. The following applies: Five cell lines viability, CellTiter-Glo ATP luminescence, 48-72 h; max response: stronger effect = lower value. The essentials:
as §1
(In general: ATP-based viability assays read luminescence as a measure of living cells.)

The test system of test [1] is HaCat. The test is described as above. The note with it: Five cell lines viability, CellTiter-Glo ATP luminescence, 48-72 h; max response: stronger effect = lower value. In short, it runs like this:
as §1

In the next test the test system is KB-3-1. The test is described as above. The note with it: Five cell lines viability, CellTiter-Glo ATP luminescence, 48-72 h; max response: stronger effect = lower value. In short, it runs like this:
as §1

For a further test, the system named is NIH3T3. The description is as above. The note with it: Five cell lines viability, CellTiter-Glo ATP luminescence, 48-72 h; max response: stronger effect = lower value. The essentials: as §1
Test [2] concerns HACAT. The experiment in a line: qHTS assay to identify novel small-molecules to repurpose for Merkel cell carcinoma treatment (AID 1296009). The note with it: MCC and control cell lines, CellTiter-Glo viability, 72 h; at 44.8 µM (top of the series) unless noted. In short, it runs like this:
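Dose-response viability screen; 72 hr exposure at 37 degree celsius; CellTiter-Glo added, 10 min room temperature, luminescence read; RLUs scaled between no-cell and DMSO wells.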
(In general: Quantitative high-throughput screening tests each substance at several concentrations.)
Further: nearly all actives have a fitted effect of over 60% in size.

Consider `O=C(NNC(=O)c1ccc(CNS(=O)(=O)c2ccc(F)c(Cl)c2)cc1)c1ccccc1`, for which the result with CRL-7250, in the test on HaCat [1], with NIH3T3 and in the test on HACAT [2] was inactive. Also, the max response in the test with HEK293 was 4.45%; in the test on KB-3-1 it was 0.725%.

`NC(=O)Nc1cc(-c2ccc(CN3CCOCC3)cc2)sc1C(N)=O`: the Potency is 13200 nM (active) in the test with CRL-7250; 5260 nM (active) with HEK293; 332 nM (active) with HaCat [1]; 7430 nM (active) in the test with KB-3-1; 662 nM (active) in the test with NIH3T3.

For the compound `O=C(O)[C@H](CC(=O)N1C[C@@H]2CCCC[C@H]2C1)Cc1ccccc1`, the compound was classed as inactive with CRL-7250, with HaCat [1], in the test with NIH3T3 and with HACAT [2]. Besides, the max response was -4.31% in the test on HEK293 and 2.32% in the test on KB-3-1.

For `C[C@]12C=CC(=O)N[C@@H]1CC[C@H]1[C@H]3CC[C@@H](C(=O)Nc4cc(C(F)(F)F)ccc4C(F)(F)F)[C@@]3(C)CC[C@@H]12`, the max response in the test with CRL-7250 is -6.18%; in the test with HEK293, -11%; in the test with KB-3-1, -3.32%. For the same compound, the call with HaCat [1], with NIH3T3 and in the test with HACAT [2] was inactive.

Turning to `CC1(C)[C@H](O[C@H]2O[C@H](C(=O)O)[C@@H](O)[C@H](O)[C@H]2O[C@@H]2O[C@H](C(=O)O)[C@@H](O)[C@H](O)[C@H]2O)CC[C@@]2(C)[C@H]1CC[C@]1(C)[C@H]2C(=O)C=C2[C@H]3C[C@@](C)(C(=O)O)CC[C@]3(C)CC[C@]21C`, the figures for the max response with CRL-7250 and in the test with HEK293 were -14.3% and 0.699%, respectively. The outcome in the test with HaCat [1], with KB-3-1, with NIH3T3 and with HACAT [2] was inactive.

Consider `COc1ccc(CCC(=O)c2c(O)cc(O[C@@H]3O[C@H](CO)[C@@H](O)[C@H](O)[C@@H]3O[C@@H]3O[C@@H](C)[C@H](O)[C@@H](O)[C@@H]3O)cc2O)cc1O`, for which the max response with CRL-7250 was -4.09%; in the test with HEK293, -11.6%; in the test with KB-3-1, -1.61%. The outcome in the test with HaCat [1], in the test with NIH3T3 and with HACAT [2] was inactive.

`NC1=N[C@H]2[C@H](CS[C@H]2CCCCC(=O)O)N1`: the compound was classed as inactive in the test with CRL-7250, with HaCat [1] and in the test on KB-3-1. Moreover, the max response with HEK293 is -4.7%; in the test with NIH3T3, -0.4%. The outcome in the test on HACAT [2] is “inactive [at 17.4 µM]”.

Regarding `NC(=O)c1ncn([C@@H]2O[C@H](CO)[C@@H](O)[C@@H]2O)c1N`, the max response in the test with CRL-7250 was -3.14%; in the test with HEK293, 2.62%; in the test on KB-3-1 it was 1.9%. For the same compound, the compound was called inactive in the test with HaCat [1], in the test on NIH3T3 and with HACAT [2].

Regarding `C=C1C[C@@]2(O)O[C@@]3(C[C@H]2C(C)C)[C@H](C)CC[C@H]13`, the max response with CRL-7250 is -11.2%; in the test with HEK293 it was 0.867%; in the test with NIH3T3, 2.78%. Moreover, the outcome in the test on HaCat [1], in the test with KB-3-1 and in the test on HACAT [2] was inactive.

For `C=CC[C@@H]1C=C(C)C[C@H](C)C[C@H](OC)[C@H]2O[C@@](O)(C(=O)C(=O)N3CCCC[C@H]3C(=O)O[C@H](C(C)=C[C@@H]3CC[C@H](O)[C@H](OC)C3)[C@@H](C)[C@@H](O)CC1=O)[C@@H](C)C[C@@H]2OC`, the max response with CRL-7250 is -10%. For the same compound, in the test with HEK293, the Potency is 7430 nM (active). Moreover, the outcome in the test with HaCat [1], with KB-3-1, in the test with NIH3T3 and with HACAT [2] was inactive.

As to `Cc1cc(-c2nnc3n2CCCCC3)c(C)n1-c1ccccc1`, the max response was -6.3% in the test on CRL-7250, -6.24% in the test on HEK293, -0.0627% with KB-3-1 and 1.52% in the test with NIH3T3. The result in the test on HaCat [1] and with HACAT [2] was inactive.

With `Cc1ccc(O)c(C(CCN(C(C)C)C(C)C)c2ccccc2)c1` (stereo not drawn), the outcome with CRL-7250, in the test on HaCat [1], in the test with KB-3-1, with NIH3T3 and in the test on HACAT [2] was inactive. Besides, the max response in the test with HEK293 was -19.9%.

As for `C[N+]1(C)[C@@H]2C[C@@H](OC(=O)C(O)(c3cccs3)c3cccs3)C[C@H]1[C@@H]1O[C@@H]12`, the outcome in the test with CRL-7250, in the test with HaCat [1], in the test on KB-3-1 and in the test with HACAT [2] was inactive. The max response in the test on HEK293 was -10%; with NIH3T3 it was -6.05%.

`CC(C=CC=C(C)C=CC1=C(C)CCCC1(C)C)=CC=CC=C(C)C=CC=C(C)C=CC1=C(C)CCCC1(C)C`: the max response in the test on CRL-7250 is -6.98%; in the test with HEK293 it was -0.757%; in the test on KB-3-1 it was 8.98%; in the test with NIH3T3 it was -4.98%. Moreover, the outcome in the test with HaCat [1] and in the test on HACAT [2] was inactive.

As for `CC(C)(C)[C@H](NC(=O)c1ccc(N)c(Cl)c1)C(=O)N1CCC[C@@H]1C(=O)N[C@H](C#N)CC(=O)O`, the outcome in the test on CRL-7250, in the test with HaCat [1] and in the test on NIH3T3 was inactive. For the same compound, the results for the max response with HEK293 and with KB-3-1 were -9.49% and 5.36%, respectively. In addition, in the test on HACAT [2], the outcome is “inactive [at 4.96 µM]”.

In the case of `CC(=O)N1CCN(c2ccc(OCc3nn(C)c(C)c3-c3cccc4c(CCCOc5cccc6ccccc56)c(C(=O)O)n(Cc5cccnc5)c34)cc2)CC1`, the compound was called inactive in the test on CRL-7250, in the test on HaCat [1], in the test with KB-3-1 and in the test with HACAT [2]. The max response in the test with HEK293 is -15.3%; in the test with NIH3T3, -8.89%.

On to `C[C@H](CCC(=O)O)[C@H]1CC[C@H]2[C@@H]3[C@H](O)C[C@@H]4C[C@H](O)CC[C@]4(C)[C@@H]3CC[C@]12C`, for which the max response in the test on CRL-7250 was 2.36%; in the test with HEK293 it was -7.11%; in the test with KB-3-1, 1.89%. For the same compound, the compound was classed as inactive with HaCat [1], in the test with NIH3T3 and in the test with HACAT [2].

For `NC(=O)c1cccc(-c2cccc(OC(=O)NC3CCCCC3)c2)c1`, the compound was classed as inactive with CRL-7250, with HaCat [1], in the test on NIH3T3 and in the test on HACAT [2]. The max response is -9.31% in the test with HEK293 and 6.26% with KB-3-1.

With `N#Cc1c(NC(=O)c2cccc3ccccc23)sc2c1CCCC2`, the Potency with CRL-7250 is 1320 nM (active); in the test on HEK293, 372 nM (active); with KB-3-1, 469 nM (active); with NIH3T3 it was 332 nM (active). The compound was called inactive with HaCat [1] and in the test on HACAT [2].
